This is an account of results in PubChem BioAssay AID1053133 (Broad Institute, 2014).

SMILES strings stand for the structures. Where “and” joins values, the source holds several entries; their conditions need not be identical. Equal entries are not always repeated. Among all 89,000 compounds or so, about 10 (0.01%) were called active. About 10% were inconclusive and are not listed. Rule as the data show it: active = activity change below about -37% (passing the limit was not always enough); inconclusive = no clear call, values can overlap the other calls; tested in A549 cells. These entries were drawn from the full list.

The experiment is described as follows: blocks a specific stage of Vaccinia orthopoxvirus infection, primary screen, cell-based, single point (AID 1053133). As to conditions: Vaccinia-infected cells, mCherry/Venus stage reporter fluorescence, stronger effect = lower value, concentration not given here; activity change (Venus): measured here: Venus reporter, other viral stage.
As for `O=C(C[C@H]1C=C[C@@H](NC(=O)C2CCOCC2)[C@@H](CO)O1)NCC1CCCCC1`, the activity change (Venus) amounted to 1.03% and the activity change (mCherry) is 8.68% (inactive).
For `O=C(CC1CC1)Nc1ccc2c(c1)[C@@H]1C[C@@H](CC(=O)NC3CCCCC3)O[C@@H](CO)[C@@H]1O2` the same measures were -4.69% and -3.33% (inactive).
Turning to `O=C(Nc1cc(F)ccc1F)N[C@@H]1C=C[C@@H](CC(=O)N2CCc3ccccc3C2)O[C@@H]1CO`, the activity change (Venus) was -0.0639% and the activity change (mCherry) was -17.7% (inactive).
For the compound `C[C@H](CO)N1C[C@H](C)[C@@H](CN(C)C(=O)c2cnccn2)Oc2ncc(Br)cc2C1=O`, the activity change (Venus) was -0.956% and the activity change (mCherry) is 2.65% (inactive).
Take `CCCNC(=O)N(C)C[C@H]1Oc2cc(C3=CCCCC3)ccc2S(=O)(=O)N([C@H](C)CO)C[C@H]1C`: the activity change (Venus) is -0.298% and the activity change (mCherry) was -6.09% (inactive).
In the case of `Cc1ccccc1S(=O)(=O)N[C@H]1CC[C@H](CCn2cc(-c3ccc(F)cc3)nn2)O[C@H]1CO`, the activity change (Venus) is -25.8% and the activity change (mCherry) was -28.8% (inactive).
As for `C[C@H]1CCCCO[C@H](CN(C)S(=O)(=O)c2cn(C)cn2)[C@@H](C)CN([C@@H](C)CO)C(=O)c2cc(NC(=O)C3CCCCC3)ccc2O1`, the activity change (Venus) is 4.42% and the activity change (mCherry) is 9.05% (inactive).
Take `O=C(Nc1nccs1)[C@@H]1[C@@H](CO)[C@@H]2Cn3c(ccc(-c4cccnc4)c3=O)[C@@H]2N1CC1CC1`: the activity change (Venus) was found to be 2.33% and the activity change (mCherry) is 16.6% (inactive).
The corresponding values for `COc1cccc(-c2cnc3c(c2)C(=O)N([C@H](C)CO)C[C@H](C)[C@@H](CN(C)Cc2ccc(C(=O)O)cc2)O3)c1` are 12.8% and 13.4% (inactive).
For `COc1ccccc1-c1cnc2c(c1)C(=O)N([C@H](C)CO)C[C@H](C)[C@@H](CN(C)C(=O)CC1CC1)O2` the same measures were -0.21% and 5.06% (inactive).
With `O=C(C[C@H]1CC[C@H]2[C@@H](COC[C@@H](O)CN2Cc2ccccc2F)O1)NCc1ccccc1F`, the activity change (Venus) is 2.5% and the activity change (mCherry) was -8.36% (inactive).
In the case of `O=C(C[C@H]1CC[C@H]2[C@@H](COC[C@@H](O)CN2S(=O)(=O)c2ccc(Cl)cc2)O1)NCCN1CCCCC1`, the activity change (Venus) worked out at 2.96% and the activity change (mCherry) is 7.02% (inactive).
For `COCC#Cc1ccc(CC[C@H]2O[C@H]3CC[C@@H](CO)O[C@H]3C[C@H]2NC(=O)Nc2c(C)noc2C)cc1` the same measures were 12.1% and 18.6% (inactive).
As to `CC(=O)N(C)C[C@@H]1Oc2ncc(C#Cc3ccccn3)cc2C(=O)N([C@@H](C)CO)C[C@@H]1C`, the activity change (Venus) worked out at 9.68% and the activity change (mCherry) was 7.16% (inactive).
As to `O=C(Cc1ccncc1)NCC[C@H]1CC[C@H](NC(=O)Nc2cccc(F)c2)[C@H](CO)O1`, the activity change (Venus) was 5.2% and the activity change (mCherry) is 3.69% (inactive).
As to `COc1ccc(NC(=O)Nc2ccc3c(c2)C(=O)N([C@@H](C)CO)C[C@@H](C)[C@@H](CN(C)C(=O)Nc2ccc(F)cc2)OCCCC[C@@H](C)O3)cc1`, the activity change (Venus) is -5.96% and the activity change (mCherry) was 0.168% (inactive).
As for `Cn1cnc(CCNC(=O)[C@H]2[C@H](CO)[C@H]3Cn4c(cccc4=O)[C@H]3N2C(=O)Nc2ccccc2)c1`, the activity change (Venus) is 5.32% and the activity change (mCherry) is 12% (inactive).
In the case of `COc1ccc(S(=O)(=O)Nc2ccc3c(c2)C(=O)N([C@@H](C)CO)C[C@H](C)[C@H](CN(C)Cc2ccc(C(=O)O)cc2)OCCCC[C@@H](C)O3)cc1`, the activity change (Venus) was found to be 19.1% and the activity change (mCherry) was 34.5% (inactive).
In the case of `O=C(C1CCCC1)N1[C@H](CO)[C@@H]2c3ccccc3N(S(=O)(=O)c3ccccc3)C[C@@H]21`, the activity change (Venus) is -0.835% and the activity change (mCherry) is 3.15% (inactive).
`CCC(=O)N1CCC2(CC1)CN(Cc1ccc(Cl)cc1)[C@@H](CO)c1[nH]c3cc(OC)ccc3c12`: the activity change (Venus) turned out to be 3.95% and the activity change (mCherry) was 2.91% (inactive).
Regarding `O=C(C[C@H]1CC[C@@H](NC(=O)c2ccc(F)cc2)[C@@H](CO)O1)NCc1ccncn1`, the activity change (Venus) was 6.42% and the activity change (mCherry) was 11.2% (inactive).
For the compound `Cc1ccc(S(=O)(=O)NCC[C@@H]2CC[C@@H](NC(=O)CCN3CCCCC3)[C@@H](CO)O2)cc1`, the activity change (Venus) amounted to 12.7% and the activity change (mCherry) was 18.4% (inactive).
For `Cc1ccccc1-c1ccc2c(c1)O[C@@H](CN(C)Cc1ccc(C(=O)O)cc1)[C@@H](C)CN([C@H](C)CO)S2(=O)=O`, the activity change (Venus) was 9.16% and -2.89%; the activity change (mCherry) was 13.4% (inactive) and 11.3% (inactive).
On to `COC(=O)[C@@H]1[C@@H](CO)[C@@H]2Cn3c(ccc(C4=CCCC4)c3=O)[C@@H]2N1Cc1cncnc1`, for which the activity change (Venus) stood at 12.2% and the activity change (mCherry) is 12.2% (inactive).
For `C[C@H](O)C#Cc1ccc([C@@H]2[C@@H](CO)N3CCCCN(C(=O)c4ccc(F)cc4)C[C@H]23)cc1`, the activity change (Venus) is -0.172% and the activity change (mCherry) is 24.9% (inactive).
The corresponding values for `COC(=O)C[C@H]1CC[C@H]2[C@H](COc3ccc(NC(=O)C4CC4)cc3C(=O)N2C)O1` are 8.69% and 16.9% (inactive).
The corresponding values for `C[C@@H](NC(=O)C[C@H]1CC[C@H](NS(=O)(=O)c2cccc(F)c2)[C@H](CO)O1)c1ccccc1` are 2.54% and 12.2% (inactive).
As for `COc1ccc(NC(=O)N(C)C[C@@H]2OCCCC[C@H](C)Oc3ccc(NS(=O)(=O)c4cn(C)cn4)cc3C(=O)N([C@@H](C)CO)C[C@@H]2C)cc1`, the activity change (Venus) came out at 6.5% and the activity change (mCherry) is 16% (inactive).
`CO[C@@H]1CN(C)C(=O)c2ccc(NS(=O)(=O)c3cccc(F)c3)cc2OC[C@H](C)N(C(=O)Cc2cccnc2)C[C@@H]1C`: the activity change (Venus) was -6.63% and the activity change (mCherry) was -1.85% (inactive).
On to `CCCNC(=O)N1[C@H](C#N)[C@@H](c2ccccc2C2=CCCCC2)[C@@H]1CO`, for which the activity change (Venus) was 2.66% and the activity change (mCherry) is -4.44% (inactive).
As to `O=C(C[C@H]1CC[C@H](NC(=O)c2ccc(F)cc2)[C@@H](CO)O1)NCCc1ccncc1`, the activity change (Venus) is -8.31% and the activity change (mCherry) was 6.53% (inactive).
For `CC(=O)N(C)C[C@@H]1Oc2cc(C#Cc3ccccc3F)ccc2S(=O)(=O)N([C@@H](C)CO)C[C@@H]1C` the same measures were -24.5% and -31.1% (inactive).
For `CCCNC(=O)N[C@H]1C=C[C@@H](CC(=O)NC2CCCCC2)O[C@H]1CO`, the activity change (Venus) is -1.05% and the activity change (mCherry) was -4.3% (inactive).
For `CS(=O)(=O)Nc1ccc2c(c1)[C@H]1C[C@@H](CC(=O)N3CCOCC3)O[C@@H](CO)[C@H]1O2` the same measures were 11.4% and 11% (inactive).
As for `CC(C)NC(=O)N1[C@H](CO)[C@H](c2ccccc2)C12CN(C(=O)Cc1ccccc1)C2`, the activity change (Venus) was 4.09% and the activity change (mCherry) was -7.19% (inactive).
For `COc1ccc2c3c([nH]c2c1)[C@@H](CO)N(C(=O)NC(C)C)CC31CCN(C(=O)c2ccccn2)CC1` the same measures were 4.18% and 12.8% (inactive).
On to `O=C(N[C@H]1CC[C@@H](CCn2cc(Cc3ccccc3)nn2)O[C@H]1CO)c1cnccn1`, for which the activity change (Venus) was -8.51% and the activity change (mCherry) is 6.03% (inactive).
Take `COc1ccc(-c2ccccc2[C@@H]2[C@@H](C#N)N(C(=O)NC3CCCC3)[C@H]2CO)cc1`: the activity change (Venus) is -17.8% and the activity change (mCherry) is -22.2% (inactive).
In the case of `C[C@@H]1CN([C@H](C)CO)C(=O)c2cc(NC(=O)Nc3ccc(F)cc3)ccc2O[C@@H](C)CCCCO[C@@H]1CN(C)S(=O)(=O)c1cn(C)cn1`, the activity change (Venus) came out at 23.4% and the activity change (mCherry) is 41.6% (inactive).
In the case of `CCN1[C@@H]2Cn3c(ccc(-c4cccc(OC)c4)c3=O)[C@H]1[C@@H](C(=O)N(C)C)[C@@H]2CO`, the activity change (Venus) came out at 15.1% and the activity change (mCherry) was 20% (inactive).
`CO[C@H]1CN(C)C(=O)c2ccc(NC(=O)C3CCOCC3)cc2OC[C@H](C)NC[C@H]1C`: the activity change (Venus) worked out at 1.25% and the activity change (mCherry) is -0.453% (inactive).
With `CN1c2ccc(C#Cc3cccnc3)cc2[C@H]2[C@H](CCN2S(=O)(=O)c2ccccc2)[C@@H]1CO`, the activity change (Venus) was -9.21% and the activity change (mCherry) was -5.16% (inactive).
In the case of `C[C@H](O)C#Cc1cnc2c(c1)C(=O)N([C@@H](C)CO)C[C@@H](C)[C@@H](CN(C)C(=O)Cc1ccccn1)O2`, the activity change (Venus) stood at 10.7% and the activity change (mCherry) was 17.6% (inactive).
For `O=C(C[C@H]1CC[C@H](NC(=O)CCN2CCCCC2)[C@@H](CO)O1)Nc1ccccc1`, the activity change (Venus) is 15.9% and the activity change (mCherry) was 7.83% (inactive).
Regarding `O=C(NCC[C@H]1CC[C@@H](NS(=O)(=O)c2cccc(Cl)c2)[C@@H](CO)O1)c1cnccn1`, the activity change (Venus) is -5.45% and the activity change (mCherry) is -13.7% (inactive).
For `C[C@H](CO)N1C[C@H](C)[C@@H](CN(C)Cc2ccc(Oc3ccccc3)cc2)Oc2cc(-c3ccncc3)ccc2S1(=O)=O`, the activity change (Venus) was 1.19% and the activity change (mCherry) is 4.26% (inactive).
`CO[C@@H]1CC[C@H]2CCN(C)C(=O)C[C@@H](c3ccccc3)CN(C)C(=O)c3cc(C#N)ccc3OC[C@@H]1O2`: the activity change (Venus) is -9.45% and the activity change (mCherry) is -7.23% (inactive).
In the case of `O=C(C[C@@H]1CC[C@H]2[C@@H](COC[C@H](O)CN2C(=O)Nc2ccccc2)O1)NCc1ccccc1F`, the activity change (Venus) was found to be 9.72% and the activity change (mCherry) was 7.54% (inactive).
Take `COc1cccc(S(=O)(=O)N2C[C@@H]3N[C@H](C2)C3c2ccc(-c3cccc(C(=O)N(C)C)c3)cc2)c1` (some centres undefined): the activity change (Venus) is -11.2% and the activity change (mCherry) is -13.4% (inactive).
Consider `CCCC(=O)N1CC2(CCN(C(=O)C3CC3)CC2)c2c(n(C)c3cc(OC)ccc23)[C@H]1CO`, for which the activity change (Venus) was -6.7% and the activity change (mCherry) is -2.69% (inactive).
Consider `COCC(=O)Nc1ccc2c(c1)OC[C@@H](C)N(Cc1ccccn1)C[C@H](C)[C@@H](OC)CN(C)C2=O`, for which the activity change (Venus) turned out to be 15.4% and the activity change (mCherry) is 16.4% (inactive).
On to `C/C=C/c1ccc(C2[C@H]3CNC[C@@H]2N3C(=O)Nc2ccc(F)cc2)cc1` (some centres undefined), for which the activity change (Venus) is 2.48% and -0.546%; the activity change (mCherry) is 0.263% (inactive) and -2.6% (inactive).
As for `COc1ccc2c3c([nH]c2c1)[C@H](CO)N(C(=O)CN1CCOCC1)CC31CN(C(C)=O)C1`, the activity change (Venus) was found to be 24.1% and the activity change (mCherry) was 42.6% (inactive).
As for `C[C@@H]1CCCCO[C@@H](CN(C)C(=O)Cc2ccccc2)[C@H](C)CN([C@H](C)CO)C(=O)c2cc(NC(=O)Cc3ccccc3)ccc2O1`, the activity change (Venus) was -23.2% and the activity change (mCherry) is -29.2% (inactive).
In the case of `CN(C)C(=O)c1ccc(-c2ccc([C@H]3[C@H](CO)N4C(=O)CN(C(=O)C5CCCC5)C[C@@H]34)cc2)cc1`, the activity change (Venus) worked out at 3.62% and the activity change (mCherry) was 4.76% (inactive).
`CO[C@H]1CC[C@H]2CCN(C)C(=O)C[C@@H](c3ccccc3)CN(C)C(=O)c3cccc(C#N)c3OC[C@@H]1O2`: the activity change (Venus) came out at 36.7% and the activity change (mCherry) is 37.9% (inactive).
Turning to `COc1ccccc1CNC(=O)C[C@H]1CC[C@@H](NC(=O)CN(C)C)[C@@H](CO)O1`, the activity change (Venus) turned out to be 17.1% and the activity change (mCherry) is 6.13% (inactive).
